RORgamma inh: inhibitors of mouse ROR gamma transcriptional activity; P51450; Drosophila S2 Gal4-RORgamma UAS-luciferase reporter, 20 h; Potency, µM (titrated, usually from 53.6 µM), for inactives: top-dose activity change, negative = inhibition, hits mostly inhibitors; 310,000 compounds, 5.4% hits; AID 2551; also: potency is read from the fitted curve at half-maximal effect; % is scaled to controls: 0 for no effect and ±100 for the full control effect; nearly all actives have a fitted effect of over 60% in size
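Luminescence from a UAS-regulated Photinus luciferase reporter in stably transfected Drosophila Schneider cells is measured; decreased signal marks ROR gamma inhibition. Fusion expression is induced by 700 uM copper sulfate for 20 hr.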
ERG Ets-DNA blk: ERG Ets/DNA interaction inhibition; P11308; fluorescence polarization, His-ERG Ets domain / labelled DNA; 370,000 compounds, 0.028% hits; AID 624246; Potency, µM (highest dose often 76.9 µM), for the others: top-dose FP activity, negative = inhibition, most hits filed as inhibitors; active = well fitted inhibition curve with a large enough effect in the polarisation, with a control signal flat; inconclusive = small, poorly fitted or top-dose-only effect, or effect the other way, or a change in a side signal; inactive = no such curve, though single readings can be large or run the other way; the % refers to the polarisation;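 also: polarization taken with two DNA probes labelled with fluorescein and Texas red; potency is read from the fitted curve at half-maximal effect; % of control where 0% means no effect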
Target sequence (P11308 whole entry, looked up, the tested form may be a part): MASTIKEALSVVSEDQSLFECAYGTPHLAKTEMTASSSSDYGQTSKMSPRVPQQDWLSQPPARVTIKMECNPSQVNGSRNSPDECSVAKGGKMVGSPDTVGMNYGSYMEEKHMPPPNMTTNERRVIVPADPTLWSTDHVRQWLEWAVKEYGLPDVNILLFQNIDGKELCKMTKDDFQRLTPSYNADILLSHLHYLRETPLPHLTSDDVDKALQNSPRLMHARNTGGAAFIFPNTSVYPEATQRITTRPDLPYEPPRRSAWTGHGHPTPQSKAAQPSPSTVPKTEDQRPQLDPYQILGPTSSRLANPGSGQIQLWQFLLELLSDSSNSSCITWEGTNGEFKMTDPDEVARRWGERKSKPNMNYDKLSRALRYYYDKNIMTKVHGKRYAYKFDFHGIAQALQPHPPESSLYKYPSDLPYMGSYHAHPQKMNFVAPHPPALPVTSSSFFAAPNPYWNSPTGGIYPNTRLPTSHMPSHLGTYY
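His-tagged ERG Ets domain (1 uM in the protein solution; 300mM KCl, 50mM Tris-HCl, 1mM EDTA, 1mM DTT, pH 7.5) received compound, then a probe mix of 5 nM fluorescein-DNA and 100nM Texas-615-DNA. Fluorescence polarization was read for both dyes.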
Giardia killer: Giardia lamblia killing. Giardia lamblia trophozoite viability. activity change, % at 7.66 µM, hits read low. 340,000 compounds, 0.15% hits. AID 540267; in the data active = activity change below about -80%; inconclusive = between about -30% and that limit;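 also: parasites exposed to compound for two days anaerobically before the ATP read; % is scaled to controls: 0 for no effect and ±100 for the full control effect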
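Giardia lamblia trophozoites (100 cells/well) were incubated with compounds for 48 h at 37 deg C under anaerobic conditions. Viability was read as ATP content by one-step luminescence after 15-30 min at room temperature.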
VP16 counter: Gal4-VP16 reporter inhibition counter-screen; Drosophila S2 Gal4-VP16 UAS-luciferase, luminescence, 20 h; Potency, µM (highest dose often 53.6 µM), for the others: at the top dose activity, negative = inhibition, usual class: inhibitors; 310,000 compounds, 3.5% hits;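 also: Gal4-VP16 expression switched on by copper sulfate through the metallothionein promoter; potency is read from the fitted curve at half-maximal effect; % is scaled to controls: 0 for no effect and ±100 for the full control effect; nearly all actives have a fitted effect of over 50% in size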
a7 integrin act: activators of alpha7 integrin expression for muscular dystrophy | alpha7betagal myoblasts, beta-gal FDG fluorescence, 48 h | Potency, µM (doses to about 38.3 µM), inactives show at the highest dose activation, most hits filed as activators | 350,000 compounds, 0.064% hits;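 also: potency is read from the fitted curve at half-maximal effect; 100% = response of the positive control SU9516; nearly all actives have a fitted effect of over 60% in size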
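Alpha7betagal+/- myoblasts (passage 13) were plated 16-24 hr, then exposed to compounds (1:260 dilution of DMSO stock) for 48 hours at 37C. After MPER lysis, β-galactosidase reporter activity was read as FDG fluorescence (ex 480/em 540) after 30 minutes.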
An asterisk follows results filed as active; ? = inconclusive; / = no result given; [ ] = dose if it differs, or a comment. This is one part of a sample in which hits are shown more often than they occur. Unless noted, calls follow the shape of the dose curve; as a rule, active = well fitted curve in the direction sought with a large enough effect; inconclusive = small, poorly fitted or top-dose-only effect, or another doubt; inactive = no such curve, though single readings can be large; an effect the other way counts as inactive or inconclusive.

SMILES | RORgamma inh | ERG Ets-DNA blk | Giardia killer | VP16 counter | a7 integrin act
CN(/N=C/c1ccco1)C1=NS(=O)(=O)c2ccccc21 | -2.7% | -7.2% | -15.4 | -11.8% | 10.4%
COc1ccc(CCNC(=O)Cn2nc(C)c3c(C)n(-c4ccc(C)cc4)nc3c2=O)c(OC)c1 | / | -2.9% | / | / | /
O=C(N/N=C/c1coc2ccccc2c1=O)c1cccc([N+](=O)[O-])c1 | 26.2% | 7.0% | 0.7 | -2.5% | 11.0%
COC(=O)C(C)Nc1cccc(Br)c1 (stereo not drawn) | -0.2% | 3.8% | -5.9 | -3.7% | ?
CN(C(=O)c1cc2n(n1)C(C(F)(F)F)CC(c1ccco1)N2)c1ccccc1 (stereo not drawn) | 15.8% | -4.4% | 1.2 | 20.6% | -11.1%
Fc1ccc(NCc2n[nH]c(=S)n2Cc2ccccc2)cc1 | 4.47µM* | -0.6% | -20.4 | -18.8% | 19.4%
COc1ccc(Cl)cc1N=Cc1c(O)cc(C)oc1=O | / | / | -19.1 | / | ?
CC1=C/C(=N\N=C2\NC(=O)C(CC(=O)Nc3ccccc3)S2)CC(C)(C)C1 (stereo not drawn) | 1.58µM* | -5.7% | -9.8 | ? | 2.1%
COCCNC(=O)NC12CC3CC(CC(C3)C1)C2 | -0.2% | 6.3% | -11.4 | -14.8% | -10.4%
COc1ccc2c(c1)-c1nc(/N=C/c3c(O)ccc4ccccc34)sc1CC2 | 15.8µM* | 4.0% | 9.4 | ? | -12.8%
CC(Sc1nnc(-c2cccnc2)o1)C(=O)NC1CCCC1 (stereo not drawn) | / | 1.5% | -2.5 | / | -1.3%
CCOc1ccc(NC(=S)N=Nc2c(O)[nH]c3ccccc23)cc1 | 2.24µM* | 0.0% | -23.0 | 5.01µM* | -51.9%
CC(=O)Nc1ccc(N=Nc2c(C)[nH]n(C(N)=S)c2=O)cc1 | 3.98µM* | -1.4% | -5.4 | -0.1% | 8.4%
CN1CCN(NC(=O)c2cccc(Br)c2)CC1 | 6.5% | 12.4% | -16.8 | 0.3% | -13.6%
COc1ccc(/C=N/NC(=O)c2ccoc2C)cc1COc1ccc(Cl)cc1 | 7.08µM* | -5.5% | -3.8 | 12.6µM* | 0.5%
COc1cccc(CNC(=O)c2ccccc2NC(=O)C2=C(C)OCCS2)c1OC | 9.7% | -5.1% | 20.7 | -12.8% | -19.8%
O=C(CNCc1ccccn1)Nc1ccc([N+](=O)[O-])cc1C(=O)Nc1ccccc1F | 20µM* | 0.9% | -6.4 | -19.0% | -18.6%
Cc1cccc(NC(=O)C2c3ccccc3Oc3ccccc32)n1 | 25.1% | 13.9% | 9.0 | 25.8% | 2.7%
CN1CCN(c2ncc3nc(-c4cccc(C#N)c4)c(=O)n(C)c3n2)CC1 | -19.7% | / | / | -11.3% | /
COc1ccc(S(=O)(=O)c2c(O)c(C)cc(NS(=O)(=O)c3ccc(Cl)cc3)c2C(C)C)cc1 | / | 2.0% | / | / | /
O=C(N/N=C/c1cccnc1)c1cccc(Cl)c1 | 4.7% | -20.4% | 5.7 | -14.1% | 19.1%
CC(C)Sc1n[nH]c2nc3c(c(=O)n12)C1(CCCC1)Cc1ccccc1-3 | 11.2µM* | / | / | -10.2% | /
Cc1ccc(CN2CCC(C(=O)Nc3cccc(-c4cccc(F)c4)c3)CC2)o1 | -24.5% | 1.0% | -5.7 | 10µM* | -30.4%
CC(C)Oc1ccccc1C1CC(=O)Nc2cc3c(cc21)OCO3 (stereo not drawn) | ? | -4.0% | -15.7 | 12.6µM* | -21.1%[7.66 µM]
CC(=O)Nc1ccc(NC(=O)c2nc(S(=O)(=O)Cc3ccccc3)ncc2Cl)cc1 | 2.24µM* | 5.8% | -22.9 | 0.355µM* | -87.7%
Cc1ccnc(N/N=C/c2ccccc2)n1 | ? | -4.6% | -1.6 | ? | 30.9%
O=c1[nH]cnc2c1C1(CCCC1)Cc1ccccc1-2 | -1.9% | -4.3% | 9.5 | -8.8% | 31.8%
O=C(CN1C(=O)NC2(CCCCCC2)C1=O)Nc1ccc(OC(F)(F)F)cc1 | / | / | / | / | -22.4%
O=c1c(O)c(-c2ccc(O[C@@H]3O[C@H](CO)[C@@H](O)[C@H](O)[C@H]3O)c(O)c2)oc2cc(O)cc(O)c12 | 0.5% | / | / | -2.8% | /
Cc1cccc(NC(=O)c2ccc3c(c2)OCCO3)c1 | ? | -5.2% | ? | ? | 7.1%
